# Source: PubChem BioAssay (National Center for Advancing Translational Sciences (NCATS))
# Compounds with a hit are over-represented: about 10% of the library has one in this group of screens.
# PLK1 PBD inh = qHTS for Inhibitors of PLK1-PDB (polo-like kinase 1 - polo-box domain): Primary Screen; Serine/threonine-protein kinase PLK1 (Homo sapiens), P53350; Plk1 PBD binding of FITC phosphopeptide, fluorescence polarization; Potency, µM, without a hit: max response, negative = inhibition, most hits filed as inhibitors; actives 2.8% (n = 360,000); AID 720504, 2013; also: potency is read from the fitted curve at half-maximal effect; series mostly up to about 57 µM; nearly all actives have a fitted effect of over 65% in size
# Mm-Cpn inhibitor = Inhibitors of TCP-1 ring complex (TRiC) of Methanococcus maripaludis (MmCpn): qHTS; actives 0.031% (n = 330,000); purified Mm-Cpn ATPase, ADP Transcreener TR-FRET; Potency, µM (series often up to 76.9 µM), inactives show at the highest dose activity, negative = inhibition, most hits filed as inhibitors; AID 504842, 2011; also: potency is read from the fitted curve at half-maximal effect; nearly all actives have a fitted effect of over 80% in size
#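 Purified archaeal chaperonin (25 nM final) was preincubated with compound for 10 min at 37°C, then ATP (10 uM final) was added for 30 min at 37°C in Tris pH 7.4/KCl/MgCl2/DTT buffer. ADP was quantified by HTRF Transcreener TR-FRET.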
# VDR inh = Inhibitors of the vitamin D receptor (VDR): qHTS | Vitamin D3 receptor (Homo sapiens), P11473 | VDR-SRC2-3 peptide fluorescence polarization, 2 h | Potency, µM, for the others: max response, negative = inhibition, actives largely listed as inhibitors | actives 0.93% (n = 400,000); also: potency is read from the fitted curve at half-maximal effect
# Target sequence (P11473 whole entry, looked up): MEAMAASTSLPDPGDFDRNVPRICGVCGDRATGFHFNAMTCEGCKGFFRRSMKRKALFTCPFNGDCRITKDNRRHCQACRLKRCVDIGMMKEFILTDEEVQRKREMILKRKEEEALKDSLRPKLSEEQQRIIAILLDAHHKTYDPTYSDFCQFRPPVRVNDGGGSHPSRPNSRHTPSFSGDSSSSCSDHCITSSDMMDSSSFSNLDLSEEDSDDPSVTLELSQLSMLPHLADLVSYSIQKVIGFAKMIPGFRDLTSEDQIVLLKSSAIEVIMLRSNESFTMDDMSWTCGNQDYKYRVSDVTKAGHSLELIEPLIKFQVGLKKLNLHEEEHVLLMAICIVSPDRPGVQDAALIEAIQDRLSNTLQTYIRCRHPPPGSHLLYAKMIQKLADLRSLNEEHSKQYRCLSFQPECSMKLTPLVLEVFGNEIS
#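 VDR–SRC2-3 interaction, FP format. Cmpds 23 nl via pintool, brief spin, 2 h ambient incubation.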
# G9a inh = qHTS Assay for Inhibitors of Histone Lysine Methyltransferase G9a; Histone-lysine N-methyltransferase EHMT2 (Homo sapiens), Q96KQ7; G9a H3K9 monomethylation, AlphaScreen, 2 h; Potency, µM (top dose mostly 102 µM), for the others: at the highest dose activity, negative = inhibition, actives largely listed as inhibitors; actives 8.8% (n = 350,000); also: potency is read from the fitted curve at half-maximal effect; nearly all actives have a fitted effect of over 75% in size
# Target sequence (Q96KQ7 913-1193 limits assumed): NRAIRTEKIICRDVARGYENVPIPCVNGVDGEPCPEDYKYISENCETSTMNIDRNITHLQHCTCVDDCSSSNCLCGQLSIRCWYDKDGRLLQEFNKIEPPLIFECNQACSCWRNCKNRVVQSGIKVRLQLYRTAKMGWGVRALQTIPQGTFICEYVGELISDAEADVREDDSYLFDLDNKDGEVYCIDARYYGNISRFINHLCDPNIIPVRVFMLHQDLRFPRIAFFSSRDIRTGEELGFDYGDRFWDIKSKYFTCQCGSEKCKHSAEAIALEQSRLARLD
#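 Using a bead-based AlphaScreen, monomethylated H3K9 product from 2 h room-temperature reactions (G9a 20 nM, peptide 500 nM, SAM 20 uM) was detected with 0.5 ug/mL rabbit anti-H3K9me1 antibody.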
# CCT chaperon mod = High-Throughput Screening for Modulators of Cytosolic Chaperonin Activity; purified chaperonin ATPase assay, HTRF ADP detection, 30 min; activity change, % (no concentration beside the values), hits read low; actives 0.3% (n = 360,000); AID 651819, 2012; in the data active = activity change below about -30%
#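 TRiC at 40 or 20 nM final (batch-dependent) in 30 mM Tris pH 7.4, 100 mM KCl, 5 mM MgCl2, 1 mM DTT, with compound at single 76 uM and 10 uM ATP, 30 min at 37 deg C. ADP detected by HTRF Transcreener, 665/615 ratio.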
# Sfp inh = qHTS Assay for Inhibitors of Bacillus subtilis Sfp phosphopantetheinyl transferase (PPTase) | AID 1490, 2009 | Biochemical Sfp PPTase activity, qHTS | Potency, µM, inactives show largest response in the series, negative = inhibition, hits mostly inhibitors | actives 3.5% (n = 310,000);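 also: the enzyme is Sfp with the accession as filed and its product quenches rhodamine fluorescence; potency is read from the fitted curve at half-maximal effect; 0% = enzyme reaction without inhibitor and -100% = no enzyme wells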
#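 Step 1, compound plus 15 nM Sfp-PPTase, 15 min, room temperature. Step 2, add rhodamine-CoA (5 uM) and BHQ-2-YbbR (12.5 uM). Step 3, read 525/598 nm fluorescence at 0 and 30 min.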
# Numbers without * were called inactive; ? = inconclusive; nt = no result shown; ! = not active in a repeat; [ ] = dose if it differs, or a comment. Unless noted, calls follow the shape of the dose curve; as a rule, active = well fitted curve in the direction sought with a large enough effect; inconclusive = small, poorly fitted or top-dose-only effect, or another doubt; inactive = no such curve, though single readings can be large; an effect the other way counts as inactive or inconclusive. Unless noted, % is scaled to controls: 0 for no effect and ±100 for the full control effect.
SMILES,PLK1 PBD inh,Mm-Cpn inhibitor,VDR inh,G9a inh,CCT chaperon mod,Sfp inh
C/C(=N\N=C1\NC(=O)C(Cc2ccccc2)S1)c1ccccc1 (configuration not stated),29.9µM*,-0.6%,6.7%,?,2.7,6.1%
Cc1ccc(C)c(OCC(=O)N2CCc3ccccc3C2)c1,-8.2%,-1.8%,-0.9%,?,-1.7,10.9%
Cc1nn(C2CCS(=O)(=O)C2)c(C)c1C=O (configuration not stated),3.36µM*,-3.8%,?,1.3%,-35.7*,-6.9%
O=[N+]([O-])c1ccc(COc2cccc(CNc3ccc(Br)cc3)c2)cc1,-4.0%,0.7%,-4.6%,44.7µM*,0.0,21.9%
CCOC(=O)[C@H]1NN=C(C(=O)OC)[C@@H]1c1ccccc1,37.7µM*,-0.6%,?,5.2%[59 µM],-1.5,4.2%
CC(Oc1ccccc1)C(=O)Nc1nc(-c2ccccn2)cs1 (configuration not stated),-24.6%,0.9%,7.2%,50.1µM*,4.9,nt
Cc1ccc(NC(=O)CN2C(=O)CSc3ccc(S(=O)(=O)N4CCCC4)cc32)cc1F,nt,nt,13.3%,-14.6%[59 µM],nt,nt
COc1cc(OC)cc(-c2nnc3n2N=C(c2c(OC)cccc2OC)CS3)c1,nt,nt,nt,nt,nt,-19.6%
COc1ccccc1Nc1nc(-c2sc(NC(=O)C(C)(C)C)nc2C)cs1,-18.3%,?,8.1%,?,-2.9,-14.4%
COc1ccccc1N1CCN(CC(O)COc2cccc3ccccc23)CC1 (configuration not stated),-21.7%,2.9%[15.4 µM],1.6%,12.6µM*!,-2.6,-9.5%
CC1CCN(C(=O)CCN2C(=O)/C(=C/c3cccs3)SC2=S)CC1,-4.9%,0.7%,16.2%,31.6µM*,-0.5,7.5%
O=C(/C=C/c1ccc(O)c(O)c1)OC1C(O)CC(OC(=O)/C=C/c2ccc(O)c(O)c2)(C(=O)O)CC1O (configuration not stated),1.0%,0.9%,-15.5%,31.6µM*,-7.9,44.7µM*
CCN1C(=O)/C(=C/C=C2/Sc3ccccc3N2CCO)SC1=S,-11.1%,-2.8%,?,44.7µM*,-1.6,?
CCN(CC)CCCNC1=C(Cl)C(=O)c2ccccc2C1=O,-6.2%,-1.7%,10.5%,?,-0.8,-3.4%
Cc1ccc(-n2cc[nH]c2=S)c(C)c1,?,-9.6%,12.3%,8.91µM*,2.1,-64.7%
COc1ccc(CCNC(=O)c2cn(C)c3ccc(S(=O)(=O)N(C)C)cc3c2=O)cc1OC,nt,nt,-7.3%,3.2%[59 µM],nt,nt
C=C[C@]1(C)C=C2CC[C@H]3[C@@](C)(CCC[C@@]3(C)C(=O)O)[C@@H]2CC1,29.9µM*,1.5%,-7.9%,nt,0.8,nt
CC(=O)N1c2ccc(S(=O)(=O)NCC3CCC(C(=O)Nc4cccc(F)c4)CC3)cc2CC1C (configuration not stated),nt,nt,-2.1%,-3.7%[59 µM],nt,nt
Cc1nc(NC(=O)C2CC2)sc1C(=O)Nc1ccccc1,-1.2%,-7.7%,12.0%,nt,-1.0,2.4%
CCOc1ccc(/C=C2\SC(=S)N(Nc3ccccc3)C2=O)cc1OC,-10.8%,-2.1%,-10.1%,7.08µM*,-2.6,?
Cc1ccc(-c2noc(CN(C3CCCCC3)S(=O)(=O)c3ccc(Cl)cc3)n2)cc1,nt,nt,20.7%,29.4%[59 µM],nt,nt
COc1ccc(-c2nc(SCC(=O)NCCc3ccccc3)n[nH]2)cc1,nt,nt,13.1%,-3.9%[59 µM],nt,nt
COc1ccc(-c2noc(CC(=O)N(C)c3cccc(C)c3)n2)cc1,nt,nt,10.9%,6.0%[59 µM],nt,nt
Cc1ccc(CNC(=O)c2cc3c(=O)n(C)c4ccccc4c3n2C)cc1,-4.7%,0.1%,-29.9%,6.0%,-31.6*,10.1%
Cc1ccc(C)c(N2CCN(C(=O)c3cc4ccccn4n3)CC2)c1,-13.6%,2.8%,-13.6%,50.1µM*,1.0,-14.1%
SMILES,PLK1 PBD inh,Mm-Cpn inhibitor,VDR inh,G9a inh,CCT chaperon mod,Sfp inh
O=C1C(=C(I)I)c2ccccc2-c2ccccc21,4.74µM*,nt,35.5µM*,nt,-2.7,nt
COc1ccc(Cc2n[nH]c(=O)c3ccccc23)cc1OC,-8.0%,2.8%,-1.7%,-9.0%,-5.2,12.8%
CCC1CC=CC2C1C(=O)N(Cc1ccccc1)C2c1ccc(C(F)(F)F)cc1 (configuration not stated),nt,nt,10.5%,nt,nt,10.8%
Cc1cc(=O)n2nc(N3CCC(C(=O)NCCCOC(C)C)CC3)sc2n1,nt,nt,10.1%,17.1%[59 µM],nt,nt
COc1ccc(C2/C=C\CN(C(=O)c3ccc(C)cc3)C(C)C(=O)N2Cc2ccc(F)cc2)cc1 (configuration not stated),nt,nt,-3.2%,nt,nt,-1.2%
CN1CC=C2C(C#N)=C(N)C(C#N)(C#N)C(CCc3ccccc3)C2C1 (configuration not stated),?,-0.1%,?,-5.9%[59 µM],-2.3,8.3%
CC1CCCCN1C(=O)COc1ccccc1F (configuration not stated),26.7µM*,0.2%,1.6%,9.5%,-1.8,19.7%
CC1CCC(NC(=O)CCCn2sc3ccccc3c2=O)CC1 (configuration not stated),26.7µM*,-8.3%,?,22.4µM*,1.2,3.6%
O=C(c1ccccc1)N1CCN(Cc2cccc(Oc3ccccc3)c2)CC1,23.8µM*,2.4%,?,15.8µM*,-0.6,-14.1%
Oc1ccc(-c2nc(-c3ccc(O)c(O)c3)cs2)cc1,-3.7%,-3.4%,-5.2%,8.91µM*,1.3,79.4µM*
O=C(O)CSc1c[nH]c2ccccc12,-9.7%,-0.6%,-17.9%,-45.2%[59 µM],2.9,17.2%
CC(=O)c1c(Nc2ccc3c(c2)OCCO3)oc(C)cc1=O,-5.1%,-0.4%,6.9%,79.4µM*,-12.0,11.8%
O=C(/C=C/c1ccc(Cl)cc1)NC1CC2CCC1C2 (configuration not stated),-17.6%,2.4%,-1.0%,-1.4%,0.3,-24.9%
COc1ccc2sc(N(CCN(C)C)C(=O)c3cc(Cl)sc3Cl)nc2c1,-4.0%,-0.7%,-24.3%,?,-1.3,-24.0%
Cc1nn(Cc2n[nH]c(=S)n2Cc2ccccc2)c(C)c1Cl,-5.0%,4.0%,-5.2%,2.51µM*,0.9,1.9%
Cc1ccc(-c2cnc(-c3ccccc3C(=O)O)o2)cc1,-8.7%,-2.4%,-2.7%,50.1µM*,0.4,18.1%
COC(=O)c1cc2occc2n1CC(=O)Nc1ccc(N(C)C)cc1,nt,nt,2.0%,?,nt,nt
O=C(CCc1n[nH]c(=O)[nH]c1=O)Nc1cccc([N+](=O)[O-])c1,-18.8%,-4.9%,-4.2%,50.1µM*,-1.0,-18.1%
Cc1ccccc1Cn1c2ccccc2c2cnn(CC(=O)NCC(C)c3ccccc3)c(=O)c21 (configuration not stated),nt,nt,14.0%,2.0%[59 µM],nt,nt
COc1ccccc1CNC(=O)c1oc2ccc(S(=O)(=O)N3CCOCC3)cc2c1C,-16.3%,0.0%,-13.7%,8.3%[59 µM],0.8,2.7%
O=c1cc2c(=O)oc3cc(O)c(O)oc3c2c(O)c1O,?,-3.3%,-4.3%,nt,0.0,5.01µM*
